Assay results reported in PubChem BioAssay (NCI).
This is part of a sample that, as a whole, favours compounds with a hit. Of some 79,000 tested, about 15% had one in any assay. Calls of active or inactive are those of the source. Cut-off read from the data, not from the text of the source: active = growth inhibition above about 70%; inactive = the rest.

test: NCI Yeast Anticancer Drug Screen. Data for the rad50 strain (AID 155);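 note: 0% = growth of vehicle-only cultures of the same strain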; conditions: S. cerevisiae rad50 strain growth inhibition; at 50.0 µM; hits give high values
Procedure, shortened: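 Vehicle-treated cultures provide the reference for the growth inhibition reported for compound-exposed, repair-deficient yeast.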

SMILES | growth inhibition
CC1CCC(O)C(C(O)CC2CC(=O)NC(=O)C2)C1 (stereo not given) | 23.3% (inactive)
O=C(O)C(Cc1cccs1)C(=O)OCCc1ccccc1 (stereo not given) | -4.95% (inactive)
CC(C(=O)c1ccc(Cl)cc1)/C(=N/NC(=O)NN)C(=O)Nc1cccc(C(F)(F)F)c1 (stereo not given) | -8.45% (inactive)
O=C1NCCN(CCc2ccccc2)C1c1ccccc1 (stereo not given) | -9.6% (inactive)
Cc1cc(=O)n(NC(N)=O)c(C)c1C(=O)O | -0.8% (inactive)
CS(=O)(=O)OCC1COCC1COS(C)(=O)=O (stereo not given) | 26.8% (inactive)
CCOC(=O)CN(c1c(C)cc(C)c(N(CC(=O)OCC)S(=O)(=O)c2ccccc2)c1C)S(=O)(=O)c1ccccc1 | 40.5% (inactive)
COc1cc(/C=C/C(=O)OCC23CC[C@@]4(C(=O)O)CCC(C)[C@H](C)C4C2=CCC2[C@@]4(C)CC[C@H](O)C(C)(C)C4CC[C@]23C)ccc1O (stereo not given in full) | 20.2% (inactive)
N#CC(C#N)=C(N)/C(C#N)=C/c1ccc2[nH]ccc2c1 | -11% (inactive)
CC(=C/c1ccccc1)/C=C1/SC(=S)N(C=C2C(=O)NC(=O)NC2=O)C1=O | 54.9% (inactive)
O=c1c2c([nH]n1-c1ccccc1)-c1ccccc1CS2 | 40.2% (inactive)
CCCCOC(=O)C1CC2CC1C1OC21 (stereo not given) | -67.6% (inactive)
CC(C)OC1CC1 | 4.65% (inactive)
COc1ccc(CC[N+]2=Cc3cc(OC)c(OC)cc3CC2)cc1OC | -0.9% (inactive)
Cc1ccc(NC(=O)CN2CCCCC2)cc1 | -16.9% (inactive)
c1ccc([Si]2(c3ccccc3)[Si](c3ccccc3)(c3ccccc3)[Si](c3ccccc3)(c3ccccc3)[Si]2(c2ccccc2)c2ccccc2)cc1 | 6% (inactive)
CC(C)CC(N)C(=O)OCN1C(=O)C2C3C=CC(C2C1=O)C1C2C(=O)N(COC(=O)C(N)CC(C)C)C(=O)C2C31 (stereo not given) | 16.1% (inactive)
O=c1ccc2ccc(O)c(O)c2o1 | -10.9% (inactive)
CCOC(=O)NC(CI)(c1ccccc1)c1ccccc1 | 20.9% (inactive)
CCC/C=C(/CC)COC(C)=O | 3.15% (inactive)

SMILES | growth inhibition
[O]=[W](=[O])([OH])[OH] | -11.3% (inactive)
N#CC(C#N)=C/C=C/C=C/c1c(Cl)cccc1Cl | -6% (inactive)
CC1(C)OCC(C2OC3OC(C)(C)OC3C2O)O1 (stereo not given) | 4% (inactive)
CN(C)CCOC(=O)C(C)(C)Sc1ccc(Cl)cc1 | 11.1% (inactive)
O=C1OC(c2ccc(Cl)cc2)=N/C1=C\c1c(Cl)cccc1Cl | 6.9% (inactive)
COc1ccc(-c2cc(=O)c3c(OC)cccc3o2)c(OC)c1OC | -8.9% (inactive)
Nc1ccc(C(=O)c2ccccc2)cc1Cl | 60.7% (inactive)
C=C1C(=O)[C@@]23CC[C@@H]4[C@@]5(C)CCC[C@@]4(OC5=O)[C@@]2(C)CC[C@@H]1C3 | 92.1% (active)
CCOc1cc2c(cc1C/C=C/c1ccc(OC)cc1)OCO2 | 26.4% (inactive)
N[C@H](C(=O)O)[C@H]1ON=C(Cl)[C@@H]1O | 7.4% (inactive)
N#CCCN(C1=NN(C(=O)CC(=O)Nc2ccccc2)C(c2ccccc2)C1)c1ccccc1Cl (stereo not given) | -5.05% (inactive)
CC1=Nc2c(ccc3c2C(=O)c2ccccc2C3=O)NC(c2ccncc2)C1 (stereo not given) | 31.1% (inactive)
CC1(C2(C)SCCS2)SCCS1 | 11.2% (inactive)
CCOC(=O)Cc1n[nH]c(=O)c2ccccc12 | -21.6% (inactive)
NC(=O)C1CC(I)C2CC1C(=O)O2 (stereo not given) | 1.45% (inactive)
Cc1cc[n+](CCc2c[nH]c3ccccc23)cc1C | 30.5% (inactive)
Cc1cccc(C(=O)NCCN(C)C)c1[N+](=O)[O-] | 5.55% (inactive)
CN1c2ccccc2C(=O)NC12CCN(CCCC(=O)c1ccc(F)cc1)CC2 | 6.6% (inactive)
CCOC(=O)c1nc2ccc(C(F)(F)F)cc2nc1NCc1ccc(F)cc1 | -13.9% (inactive)
NC(=O)NC(=O)CC1NC(=O)NC1=O (stereo not given) | 9.25% (inactive)

test: NCI Yeast Anticancer Drug Screen. Data for the mec2-1 strain (AID 157); conditions: S. cerevisiae mec2-1 strain, at 50.0 µM, hits give high values
Procedure, shortened: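 Each compound was tested on mec2-1 yeast, a strain altered in DNA damage repair or cell cycle control. Growth inhibition is reported relative to vehicle.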

SMILES | growth inhibition
CC1CCC(O)C(C(O)CC2CC(=O)NC(=O)C2)C1 (stereo not given) | -3.3% (inactive)
O=C(O)C(Cc1cccs1)C(=O)OCCc1ccccc1 (stereo not given) | -6.45% (inactive)
CC(C(=O)c1ccc(Cl)cc1)/C(=N/NC(=O)NN)C(=O)Nc1cccc(C(F)(F)F)c1 (stereo not given) | -16.6% (inactive)
O=C1NCCN(CCc2ccccc2)C1c1ccccc1 (stereo not given) | 0.95% (inactive)
Cc1cc(=O)n(NC(N)=O)c(C)c1C(=O)O | 0.45% (inactive)
CS(=O)(=O)OCC1COCC1COS(C)(=O)=O (stereo not given) | -6.3% (inactive)
CCOC(=O)CN(c1c(C)cc(C)c(N(CC(=O)OCC)S(=O)(=O)c2ccccc2)c1C)S(=O)(=O)c1ccccc1 | 8.95% (inactive)
COc1cc(/C=C/C(=O)OCC23CC[C@@]4(C(=O)O)CCC(C)[C@H](C)C4C2=CCC2[C@@]4(C)CC[C@H](O)C(C)(C)C4CC[C@]23C)ccc1O (stereo not given in full) | 9.95% (inactive)
N#CC(C#N)=C(N)/C(C#N)=C/c1ccc2[nH]ccc2c1 | 6.95% (inactive)
CC(=C/c1ccccc1)/C=C1/SC(=S)N(C=C2C(=O)NC(=O)NC2=O)C1=O | 54.1% (inactive)
O=c1c2c([nH]n1-c1ccccc1)-c1ccccc1CS2 | 15.9% (inactive)
CCCCOC(=O)C1CC2CC1C1OC21 (stereo not given) | -63.3% (inactive)
CC(C)OC1CC1 | -10.6% (inactive)
COc1ccc(CC[N+]2=Cc3cc(OC)c(OC)cc3CC2)cc1OC | -2.8% (inactive)
Cc1ccc(NC(=O)CN2CCCCC2)cc1 | -7.65% (inactive)
c1ccc([Si]2(c3ccccc3)[Si](c3ccccc3)(c3ccccc3)[Si](c3ccccc3)(c3ccccc3)[Si]2(c2ccccc2)c2ccccc2)cc1 | -1.4% (inactive)
CC(C)CC(N)C(=O)OCN1C(=O)C2C3C=CC(C2C1=O)C1C2C(=O)N(COC(=O)C(N)CC(C)C)C(=O)C2C31 (stereo not given) | 15.6% (inactive)
O=c1ccc2ccc(O)c(O)c2o1 | -5.3% (inactive)
CCOC(=O)NC(CI)(c1ccccc1)c1ccccc1 | 10.2% (inactive)
CCC/C=C(/CC)COC(C)=O | -19.1% (inactive)

SMILES | growth inhibition
[O]=[W](=[O])([OH])[OH] | -13.2% (inactive)
N#CC(C#N)=C/C=C/C=C/c1c(Cl)cccc1Cl | 1.8% (inactive)
CC1(C)OCC(C2OC3OC(C)(C)OC3C2O)O1 (stereo not given) | 15.2% (inactive)
CN(C)CCOC(=O)C(C)(C)Sc1ccc(Cl)cc1 | 23.3% (inactive)
O=C1OC(c2ccc(Cl)cc2)=N/C1=C\c1c(Cl)cccc1Cl | -1.3% (inactive)
COc1ccc(-c2cc(=O)c3c(OC)cccc3o2)c(OC)c1OC | -12.7% (inactive)
Nc1ccc(C(=O)c2ccccc2)cc1Cl | 35% (inactive)
C=C1C(=O)[C@@]23CC[C@@H]4[C@@]5(C)CCC[C@@]4(OC5=O)[C@@]2(C)CC[C@@H]1C3 | 93.7% (active)
CCOc1cc2c(cc1C/C=C/c1ccc(OC)cc1)OCO2 | 12.6% (inactive)
N[C@H](C(=O)O)[C@H]1ON=C(Cl)[C@@H]1O | 4.55% (inactive)
N#CCCN(C1=NN(C(=O)CC(=O)Nc2ccccc2)C(c2ccccc2)C1)c1ccccc1Cl (stereo not given) | -3.9% (inactive)
CC1=Nc2c(ccc3c2C(=O)c2ccccc2C3=O)NC(c2ccncc2)C1 (stereo not given) | 5% (inactive)
CC1(C2(C)SCCS2)SCCS1 | 2.9% (inactive)
CCOC(=O)Cc1n[nH]c(=O)c2ccccc12 | 1.4% (inactive)
NC(=O)C1CC(I)C2CC1C(=O)O2 (stereo not given) | -4.3% (inactive)
Cc1cc[n+](CCc2c[nH]c3ccccc23)cc1C | -0.3% (inactive)
Cc1cccc(C(=O)NCCN(C)C)c1[N+](=O)[O-] | -20.9% (inactive)
CN1c2ccccc2C(=O)NC12CCN(CCCC(=O)c1ccc(F)cc1)CC2 | 6.95% (inactive)
CCOC(=O)c1nc2ccc(C(F)(F)F)cc2nc1NCc1ccc(F)cc1 | 7.6% (inactive)
NC(=O)NC(=O)CC1NC(=O)NC1=O (stereo not given) | 12% (inactive)
